This is an account of results in PubChem BioAssay (NCI).

About 83,000 compounds went through this panel and 20% of them were active in at least one assay; those are over-represented in the sample as a whole.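 Step 1: grow cells in 96-well plates. Step 2: add test compound at a single concentration. Step 3: incubate 48 h. Step 4: record percent growth.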 Values without a mark were called inactive. The source made the active and inactive calls. The calls were made as follows: active = growth percent below 10; inactive = the rest.

Common to all, as to assay: NCI-60 one-dose screen, 48 h (100 = growth as untreated, 0 = no growth, -100 = all killed)
Common to all, as to conditions: 10 µM unless noted

In assay [1] the test system is T-47D breast.
Assay [2] concerns BT-549 breast.
For assay [3], the system named is MDA-MB-435 melanoma.
For assay [4], the system named is SW-620 colon.
Assay [5] has as its system MCF7 breast.
Assay [6] deals with HCT-116 colon.
For assay [7], the system named is HCC-2998 colon.
Assay [8] concerns KM12 colon.

On to `CC(=O)N(C)c1ccc(Nc2cc(C)[nH]c3ccc4ncnc4c23)cc1`, for which the growth in assay [1] was 47.5%; in assay [2], 61.6%; in assay [3] it was 81.3%; in assay [4] it was 45.5%; in assay [5] it was 28.3%; in assay [6], 19.2%. Besides, the growth in assay [7] was 26.9%; in assay [8] it was 67.6%.
On to `c1ccc(C(Nc2ccccn2)(c2ccccc2)c2ccccc2)cc1`, for which the growth was 72.7% in assay [1]; 99.2% in assay [2]; 96.5% in assay [3]; 84.4% in assay [4]; 62.4% in assay [5]; 65.7% in assay [6]. For the same molecule, the growth in assay [7] is 82.6%; in assay [8] it was 71.9%.
Regarding `Cc1ccc(/C=C/C(=N/N=C(N)N)c2ccccc2)cc1`, the growth is 40.9% in assay [1]; 47.7% in assay [2]; -16.9% (active) in assay [3]; 25.9% in assay [4]; 11.6% in assay [5]; 20.1% in assay [6]. Besides, the growth in assay [7] was 20.9%; in assay [8], 14.8%.
As for `CSCCC1NC(=O)C(C(C)=Nc2ccccc2)=C1O` (stereo not drawn), the growth in assay [1] was 103%; in assay [2], 105%; in assay [3] it was 95.4%; in assay [4], 104%; in assay [5], 91.3%; in assay [6] it was 107%. Besides, the growth in assay [7] was 113%; in assay [8], 79.3%.
As to `COc1cc(Cn2c(-c3ccccc3)cc3c2-c2oncc2CC3)cc(OC)c1OC`, the growth in assay [1] was 38.1%; in assay [2], 41.2%; in assay [3] it was -58.1% (active); in assay [4] it was 24.3%; in assay [5], 14.1%; in assay [6] it was 25.3%. Moreover, the growth is 42.7% in assay [7] and 26.2% in assay [8].
As to `C=CCn1c(SCC(=O)Nc2ccc(/C(C)=N\O)cc2)nnc1-c1cc(-c2ccccc2)nc2ccccc12`, the growth in assay [1] is 15.2%; in assay [2], 54%; in assay [3] it was 56.1%; in assay [4] it was 51.9%; in assay [5] it was 21%; in assay [6] it was 44%. Besides, the growth in assay [7] is 62.1%; in assay [8] it was 44.8%.
As for `CNCc1ccccc1CN(CC(=O)Nc1ccc2c(c1)CC1(C2)C(=O)Nc2ncccc21)C(=O)C(C)(C)C` (stereo not drawn), the growth is 94.1% in assay [1]; 96.3% in assay [2]; 95.7% in assay [3]; 97.4% in assay [4]; 102% in assay [5]; 105% in assay [6]. The growth in assay [7] was 113%; in assay [8] it was 107%.
Turning to `Cc1ccc(O)c(Cc2ccccc2)c1`, the growth was 101% in assay [1]; 92.4% in assay [2]; 107% in assay [3]; 98.4% in assay [4]; 114% in assay [5]; 98% in assay [6]. Further, the growth was 102% in assay [7] and 103% in assay [8].
Regarding `Clc1cc(Br)ccc1-c1ccc(CNCC2CCNCC2)o1`, the growth in assay [1] is 43.8%; in assay [2] it was 77.9%; in assay [3] it was 52.9%; in assay [4], 24.5%; in assay [5] it was 39.7%; in assay [6] it was 40.9%. Also, the growth in assay [7] was 88.2%; in assay [8] it was 53.9%.
Turning to `O=C(CCCCCCc1nc2ccc(Br)cc2[nH]1)NO`, the growth in assay [1] is -32.3% (active); in assay [2] it was 16.4%; in assay [3], -10.5% (active); in assay [4], -76.8% (active); in assay [5], 1.84% (active); in assay [6], -89.2% (active). Also, the growth was -51.7% (active) in assay [7] and -65.4% (active) in assay [8].
Regarding `CCOC(=O)Nc1ccc2nc(-c3cscn3)[nH]c2c1`, the growth is 44.5% in assay [1]; 48.6% in assay [2]; -40.5% (active) in assay [3]; 19.8% in assay [4]; 34% in assay [5]; 21.6% in assay [6]. Moreover, the growth is 65.7% in assay [7] and 34.3% in assay [8].
`CN(C)c1ccc(N2Cc3ccccc3OC3=C2C(=O)c2c(O)ccc(O)c2C3=O)cn1`: the growth in assay [1] is -47.9% (active); in assay [2], -71.2% (active); in assay [3], -21.3% (active); in assay [4] it was -58.3% (active); in assay [5] it was -55% (active); in assay [6], -86.8% (active). For the same molecule, the growth is -75.2% (active) in assay [7] and -41.9% (active) in assay [8].
As for `Cc1ccc(NC(=O)c2[nH]c(SCCN(C)C)nc2-c2ccc(F)cc2)cc1C#Cc1cnc2cccnn12`, the growth in assay [1] was 84.2%; in assay [2], 94.8%; in assay [3], 25.7%; in assay [4] it was 0.0547% (active); in assay [5], 23.1%; in assay [6], -64.3% (active). For the same molecule, the growth is 96.3% in assay [7] and -6.46% (active) in assay [8].
Regarding `O=C(O)/C=C(\c1nc2ccc([N+](=O)[O-])cc2[nH]1)c1cc(Cl)ccc1O`, the growth is 5.42% (active) in assay [1]; 8.6% (active) in assay [2]; 20.5% in assay [3]; 28.6% in assay [4]; 13.4% in assay [5]; 8.05% (active) in assay [6]. For the same molecule, the growth in assay [7] is 27.8%; in assay [8] it was 21.3%.
`CC(=O)OC1Oc2cc(C)c(C)cc2-c2oc(=O)c(-c3cc4ccccc4oc3=O)cc21` (stereo not drawn): the growth is 91.9% in assay [1]; 129% in assay [2]; 112% in assay [3]; 133% in assay [4]; 108% in assay [5]; 81.1% in assay [6]. Moreover, the growth in assay [7] was 96.2%; in assay [8], 103%.
`COc1ccc(-c2n[nH]nc2-c2cc(OC)c3c(c2)OCO3)cc1`: the growth in assay [1] is 53.7%; in assay [2], 15.6%; in assay [3], -74.7% (active); in assay [4] it was 22.6%; in assay [5], 15.9%; in assay [6] it was 5.38% (active). In addition, the growth in assay [7] is -3.69% (active); in assay [8], 2.06% (active).
